Most compounds without a hit are left out; they make up all but 2.1% or so of the library.
PfHsp40 rescue: rescue of PfHsp40-mediated yeast toxicity; S. cerevisiae expressing PfHsp40, growth rescue, ATP luminescence; growth rescue, % at 12.5 µM; 340,000 compounds, 0.68% hits; in the data active = growth rescue above about 28%, passing the limit was not always enough;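 also: yeast W303a lacking pdr1 and pdr3 grown in galactose medium; growth measured after three days at 30 °C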
PrPC surface inh: inhibitors of human cell surface prion protein PrPC. P04156. TR-FRET read-out. inhibition, % at 13.8 µM. 370,000 compounds, 0.43% hits; in the data active = inhibition above about 24%; also: 0% = median of the test wells and 100% = reference compound wells
PrP UTR inh: inhibition of PrP 5' UTR reporter expression; cell-based PrP 5' UTR mRNA reporter, plate reader; inhibition, % (test concentration not listed); 340,000 compounds, 0.35% hits; AID 488862; in the data active = inhibition above about 52%; also: 0 = median of the neutral control wells
ugtP null kill: growth inhibition of S. aureus ugtP deletion strain; AID 1259309; S. aureus RN4220 ugtP deletion, OD600 growth, 16 h; 330,000 compounds, 0.54% hits; growth inhibition, % (no concentration beside the values); in the data active = growth inhibition above about 68%;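 also: plate controls were untreated wells for no effect and antibiotic for full effect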
CCHFV vOTU inh: blocks the CCHF virus ovarian tumor domain protease; CCHFV vOTU protease, Pep-AMC fluorescence; inhibition, % at 11.5 µM; 370,000 compounds, 0.55% hits; AID 651958; in the data active = inhibition above about 30%; also: 0% = vehicle wells with enzyme and 100% = no enzyme wells
Sa RN4220 lethal: S. aureus RN4220 growth inhibition; OD600, 16 h; inhibition, % (test concentration not listed); 330,000 compounds, 0.33% hits; AID 1259311; in the data active = inhibition above about 85%;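 also: plate controls were untreated cells for no effect and reference antibiotic for full effect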
The depositor's hits bear a star.

Screening CC1SC(=NN=Cc2ccco2)N(Cc2ccc(F)cc2)C1=O (stereo unspecified) returned ugtP null kill 6 and Sa RN4220 lethal -1.
Screening COc1ccc(CS(=O)(=O)/C(Cl)=C(/Cl)C(=O)Nc2ccc(OC)nc2)cc1 returned PfHsp40 rescue 0, PrP UTR inh 48, ugtP null kill 100* and Sa RN4220 lethal 26.
`CC(C)CC(CNC(=O)OC(C)(C)C)NC(=O)c1nc[nH]c1C(=O)NC(CC(C)C)C(=O)CNCC(CC(C)C)NC(=O)c1nc[nH]c1C(=O)NC(Cc1c[nH]c2ccccc12)C(=O)OC(C)(C)C` (stereo unspecified) gave ugtP null kill 0 and Sa RN4220 lethal 3.
For CCCCCCCCNC(=O)CCNC(=O)c1ccc(C(C)(C)C)cc1 the results were PfHsp40 rescue 47*, PrPC surface inh -4, PrP UTR inh -6, ugtP null kill -21, CCHFV vOTU inh 6 and Sa RN4220 lethal 2.
COc1cnc(-c2ccccn2)nc1Oc1ccccc1 was read as PfHsp40 rescue 2, PrPC surface inh -3, PrP UTR inh -1, ugtP null kill -4, CCHFV vOTU inh -3 and Sa RN4220 lethal 9.
For Nc1ncn([C@@H]2O[C@H](CO)[C@@H](O)[C@H]2O)c(=O)n1 the results were PfHsp40 rescue -1, PrPC surface inh 42*, PrP UTR inh 15 and CCHFV vOTU inh 1.
Screening COCCNC(=S)N/N=C(\C)CCc1ccc2c(c1)OCO2 returned PfHsp40 rescue 35*, PrPC surface inh -1, PrP UTR inh -13 and CCHFV vOTU inh 5.
COC(=O)C1=C(C)N(c2cc(C)cc(C)c2)/C(=C/c2ccc(O)cc2)C1=O was read as PfHsp40 rescue 1, PrPC surface inh -3, PrP UTR inh -16, ugtP null kill 60, CCHFV vOTU inh -5 and Sa RN4220 lethal 89*.
`S=c1[nH]nc(C2CCCCC2)n1N=Cc1cccc(Cl)c1Cl` gave ugtP null kill -13 and Sa RN4220 lethal 2.
For Cc1nc2ccc(C(=O)Nc3ccccc3Cl)cc2s1 the results were PfHsp40 rescue 77*, PrPC surface inh -1, PrP UTR inh -45, ugtP null kill 6, CCHFV vOTU inh 12 and Sa RN4220 lethal 5.
COC(=O)c1ccc(CON=Cc2ccc(OC)cc2)o1 was read as ugtP null kill 7 and Sa RN4220 lethal 13.
For CCC(NC(=S)NCc1ccc(F)cc1)c1ccc(C(C)C)cc1 (stereo unspecified) the results were PfHsp40 rescue 472*, PrPC surface inh 7, PrP UTR inh -23, ugtP null kill -21, CCHFV vOTU inh 1 and Sa RN4220 lethal -5.
Screening CCN(CC)S(=O)(=O)c1ccc(C(=O)NCC(=O)NN=Cc2ccccc2OC)cc1 returned ugtP null kill 5 and Sa RN4220 lethal 2.
`C=CCOc1ccc2c(c1)CCC1C2CCC2(C)C(O)C(O)CC12` (stereo unspecified) gave PfHsp40 rescue 5, PrPC surface inh 6, PrP UTR inh -50, ugtP null kill 84*, CCHFV vOTU inh 11 and Sa RN4220 lethal -8.
`COc1cc2c(cc1OC)C(c1ccccc1)NCC2` (stereo unspecified) gave PfHsp40 rescue 2, PrPC surface inh 6, PrP UTR inh -16, ugtP null kill 2, CCHFV vOTU inh 10 and Sa RN4220 lethal 1.
Screening O=c1c(Cl)c(O)c2cccc3c4ccccc4n1c23 returned PfHsp40 rescue 2, PrPC surface inh 23, PrP UTR inh -10, ugtP null kill 16, CCHFV vOTU inh -51 and Sa RN4220 lethal 16.
For Cc1cc(C)n(-c2nc(-c3cccc(Cl)c3)cs2)n1 the results were PfHsp40 rescue 0, PrPC surface inh 1, PrP UTR inh -63, ugtP null kill 88*, CCHFV vOTU inh 5 and Sa RN4220 lethal 0.
`NC1=NCC(Cc2ccc(O)cc2)N1CCc1cc(C(F)(F)F)cc(C(F)(F)F)c1` (stereo unspecified) gave ugtP null kill -2 and Sa RN4220 lethal 0.
For COC1(NC(=O)c2ccccc2)C(C)=CC(=O)C=C1C the results were PfHsp40 rescue -1, PrPC surface inh -6, PrP UTR inh -19, ugtP null kill 0, CCHFV vOTU inh 10 and Sa RN4220 lethal 1.

Source: PubChem (several laboratories)
